According to PubChem BioAssay (NCI):
About 83,000 compounds went through this panel and 20% of them were active in at least one assay; those are over-represented in the sample as a whole.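 Each cell line was grown in a 96-well plate and treated with one concentration of compound for 48 hours. Values below 10 were considered active.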 Calls of active or inactive are those of the source.

How the values were obtained:
Assay in all cases: NCI-60 one-dose screen, 48 h (100 = growth as untreated, 0 = no growth, -100 = all killed)
Conditions in all cases: 10 µM unless noted
[1] = test system: DU-145 prostate
[2] = test system: K-562 leukemia
[3] = test system: MALME-3M melanoma
[4] = test system: MDA-MB-231 breast
[5] = test system: RXF 393 renal
[6] = test system: SF-268 CNS
[7] = test system: SF-295 CNS
[8] = test system: SF-539 CNS
[9] = test system: UACC-257 melanoma
[10] = test system: M14 melanoma

Measured: growth

CCC(C(=O)[C@@H](C)[C@@H](O)[C@H](C)[C@@H]1O[C@@H]([C@@H](CC)C(=O)ONC(=O)c2ccccc2)CC[C@@H]1C)[C@H]1O[C@]2(C=CC(=O)[C@]3(CC[C@@](C)([C@H]4CC[C@](O)(CC)[C@H](C)O4)O3)O2)[C@H](C)C[C@@H]1C (stereo not given in full)
active: [1] -13% | [2] -6.87% | [3] -24.7% | [4] -53.2% | [5] -6.41% | [7] 1.07% | [8] -62.8%
inactive: [6] 28.4% | [9] 32% | [10] 21.1%

CCOC(=O)C1=C(c2ccccc2)N=C2SC=C(c3ccc(Cl)cc3)N2C1c1ccc(Cl)cc1 (stereo not given)
inactive: [1] 87.7% | [2] 73.8% | [3] 87.2% | [4] 74.2% | [5] 72% | [6] 78.8% | [7] 88.9% | [8] 92.8% | [9] 64.9% | [10] 82.8%

COc1ccc(/C=N/C2=C(C#N)C(c3ccccc3)c3ccc4ccccc4c3O2)cc1 (stereo not given)
active: [7] 9% | [8] -8.29% | [10] 2.72%
inactive: [1] 25.6% | [2] 12.2% | [3] 43.6% | [4] 18.7% | [5] 26% | [6] 46.5% | [9] 48.4%

COc1cc(/C=C2/C=C(c3ccccc3)N(CCc3ccc(S(N)(=O)=O)cc3)C2=O)cc(OC)c1OC
inactive: [1] 109% | [2] 93.6% | [3] 84.2% | [4] 96.8% | [5] 96.1% | [6] 107% | [7] 99.2% | [8] 101% | [9] 84% | [10] 89.8%

Cc1ccc(/C=C2\COc3ccc(O)cc3C2=O)cc1
inactive: [1] 103% | [2] 17.9% | [3] 90.3% | [4] 90.7% | [5] 96.3% | [6] 86.3% | [7] 105% | [8] 98.7% | [9] 103% | [10] 93.1%

O=c1c2cccc3c(N4CCCC4)ccc(c32)c2nc3ccccc3n12
inactive: [1] 78.1% | [2] 76% | [3] 70.4% | [4] 77.1% | [5] 103% | [6] 92% | [7] 59.8% | [8] 91.3% | [9] 91.8% | [10] 91.5%

Cc1ccc(-c2nc([P+](c3ccccc3)(c3ccccc3)c3ccccc3)c(S(=O)(=O)c3ccc(C)cc3)o2)cc1
active: [2] 4.12% | [3] -0.571% | [4] 3.47% | [5] -28.6% | [8] -65.6% | [9] 3.98%
inactive: [1] 25.5% | [6] 45.5% | [7] 81% | [10] 19.3%

COC(=O)[C@]12CCC(C)(C)C[C@H]1[C@H]1/C(=N/OCCc3nn[nH]n3)C[C@@H]3[C@@]4(C)CC[C@H](OC(C)=O)C(C)(C)[C@@H]4CC[C@@]3(C)[C@]1(C)CC2
inactive: [1] 53.8% | [2] 24.5% | [3] 40.4% | [4] 48.5% | [5] 70.1% | [6] 45.5% | [7] 25% | [8] 44.7% | [9] 16.5% | [10] 48.4%

COc1ccc(-c2nc3c(ncc4ccc(=O)[nH]c43)s2)cc1
inactive: [1] 67.7% | [2] 93.3% | [3] 93.9% | [4] 81.5% | [5] 88.5% | [6] 76.6% | [7] 88.1% | [8] 84% | [9] 118% | [10] 74.7%

Nc1n[nH]c2ccc([C@H]3[C@@H]4C5CCC(C5)[C@@H]4c4c(ccc5[nH]ncc45)N3S(=O)(=O)C3CC3)cc12 (stereo not given in full)
active: [4] -9.16% | [8] -25.5% | [10] 7.92%
inactive: [1] 17.9% | [2] 13.6% | [3] 61.4% | [5] 26.2% | [6] 37.1% | [7] 12.6% | [9] 63.8%

O=C1NC(=O)C(Cc2ccc(OCc3ccc(-c4ccc(Cl)cc4Cl)cc3)cc2)S1 (stereo not given)
inactive: [1] 78.9% | [2] 23.5% | [3] 49.9% | [4] 71% | [5] 76.1% | [6] 51.8% | [7] 45% | [8] 56.2% | [9] 55.7% | [10] 47.5%

CN(C)CC1CCC(CN(C)C)C1=O (stereo not given)
inactive: [1] 115% | [3] 115% | [4] 117% | [5] 123% | [6] 108% | [7] 133% | [8] 109% | [9] 109% | [10] 108%
active: [2] 4.34%

CCc1ncnc2c1ccn2C(C)c1ccc(OC)c(F)c1 (stereo not given)
inactive: [1] 82.3% | [2] 11.5% | [3] 74.9% | [4] 56.7% | [5] 76.5% | [6] 63.2% | [7] 36% | [8] 70.6% | [9] 40% | [10] 36.3%

Cc1ccc(NC(=O)Cn2cc(CN3CCN(c4ccnc5cc(Cl)ccc45)CC3)nn2)cc1
inactive: [1] 102% | [2] 63.8% | [3] 100% | [4] 77.1% | [5] 88.5% | [6] 80.1% | [7] 86.3% | [8] 98.7% | [9] 103% | [10] 103%

CC(=O)c1c(C)nc2ccccc2c1/C=C/c1ccc(F)cc1
inactive: [1] 96.1% | [2] 60.2% | [3] 123% | [4] 93.8% | [5] 92.7% | [6] 90.6% | [7] 84% | [8] 90.4% | [9] 95.2% | [10] 107%

COc1cc2c(cc1OC)C(C)N(S(N)(=O)=O)CC2 (stereo not given)
inactive: [1] 105% | [2] 103% | [3] 105% | [4] 101% | [5] 113% | [6] 96.2% | [7] 104% | [8] 97.7% | [9] 100% | [10] 91.8%

CC1=NC2=Nn3c(c4cnn(-c5ccccc5)c4n/c3=N\N)NN2C(c2ccccc2)=C1
inactive: [1] 105% | [2] 102% | [3] 87.9% | [4] 88.7% | [5] 74% | [6] 96.1% | [7] 90.7% | [8] 94.7% | [9] 101% | [10] 93.1%

O=C1/C(=C/c2ccc([N+](=O)[O-])cc2)COc2ccc(O)cc21
inactive: [1] 92.6% | [2] 11.2% | [3] 96.1% | [4] 80.8% | [5] 98.9% | [6] 84% | [7] 98.6% | [8] 94.5% | [9] 106% | [10] 88.2%

CSc1nc2ncc([N+](=O)[O-])c(=O)n2[nH]1
inactive: [1] 110% | [2] 104% | [3] 101% | [4] 108% | [5] 105% | [6] 98.8% | [7] 96.6% | [8] 100% | [9] 105% | [10] 98.4%

CCCCNC(=O)Oc1ccc(/C(=C(/C)Cc2ccc(OC)cc2)c2ccc(OCCN3CCCC3)cc2)cc1
active: [2] -27.8% | [10] -64.6%
inactive: [1] 80.1% | [3] 58.8% | [4] 69% | [5] 57% | [6] 71.8% | [7] 69.7% | [8] 86.1% | [9] 43.1%

c1csc(-c2ccc(CNc3c4ccccc4nc4ccccc34)cc2)c1
inactive: [1] 61.7% | [4] 38.3% | [6] 62.9% | [7] 15.8% | [8] 12.5%
active: [2] -39.9% | [3] -82% | [5] -14.3% | [9] -37.4% | [10] -74.4%

Cn1ccc(=O)c(C(=O)Nc2nsc3ccc([N+](=O)[O-])cc23)c1
inactive: [1] 63.2% | [2] 78.3% | [3] 65.7% | [4] 47.9% | [5] 35.9% | [6] 74.9% | [7] 110% | [8] 77.6% | [9] 89.6% | [10] 46.6%

COc1ccc(C2=C(Br)C(=O)c3nc(C)ccc3C2=O)cc1
inactive: [1] 105% | [2] 36.7% | [3] 91.7% | [4] 73.2% | [5] 95.2% | [6] 94.6% | [7] 105% | [8] 94.8% | [9] 64.2% | [10] 92.8%

Cc1sc2nc(NCCc3c[nH]c4ccc(Cl)cc34)[nH]c(=O)c2c1C
active: [5] 7.63%
inactive: [1] 62.2% | [2] 22.3% | [3] 60.2% | [4] 31.1% | [6] 15.5% | [7] 50.7% | [8] 40.1% | [9] 32.6% | [10] 26.5%

CC(C)(C)[Si](C)(C)OC1[C@@H](CNC(=O)NC(=O)NC(N)=O)O[C@@H](n2cnc3c(NC(=O)Nc4ccccc4)ncnc32)[C@H]1O[Si](C)(C)C(C)(C)C (stereo not given in full)
inactive: [1] 58.9% | [2] 66.3% | [3] 79% | [4] 83.7% | [5] 71.6% | [6] 66.4% | [7] 73.1% | [8] 95.4% | [9] 94% | [10] 68%

CN1C(=O)/C(=C\c2nc([P+](c3ccccc3)(c3ccccc3)c3ccccc3)c(N3CCOCC3)o2)SC1=S
inactive: [1] 100% | [2] 17.2% | [4] 54.8% | [5] 98.1% | [6] 97.3% | [7] 103% | [8] 63% | [9] 61.1% | [10] 47%
active: [3] -10.8%

Cc1ccc(-c2nc(N3CCCNCC3)c3oc(-c4ccccc4)nc3n2)cc1
active: [1] -15.2% | [2] -63.6% | [3] -92.4% | [4] -91.7% | [5] -74.3% | [6] -42.9% | [7] -89.6% | [8] -91.4% | [9] -82.2% | [10] -94.7%
